Data: ChEMBL document CHEMBL1961873, “Compounds: GSK PKIS; Assays: Nanosyn kinase panel” (2012)

How the values were obtained:
[1] = molecular target: Tyrosine-protein kinase Fyn (Homo sapiens) (UniProt P06241); conditions: at 1 µM
[2] = molecular target: Tyrosine-protein kinase HCK (Homo sapiens) (UniProt P08631); conditions: at 0.1 µM
[3] = molecular target: Tyrosine-protein kinase HCK (Homo sapiens) (UniProt P08631); conditions: at 1 µM
[4] = molecular target: Insulin-like growth factor 1 receptor (Homo sapiens) (UniProt P08069); conditions: at 0.1 µM
[5] = molecular target: Insulin-like growth factor 1 receptor (Homo sapiens) (UniProt P08069); conditions: at 1 µM
[6] = molecular target: Insulin receptor (Homo sapiens) (UniProt P06213); conditions: at 0.1 µM
Chain of Insulin receptor (Homo sapiens) (P06213 28-758 limits assumed): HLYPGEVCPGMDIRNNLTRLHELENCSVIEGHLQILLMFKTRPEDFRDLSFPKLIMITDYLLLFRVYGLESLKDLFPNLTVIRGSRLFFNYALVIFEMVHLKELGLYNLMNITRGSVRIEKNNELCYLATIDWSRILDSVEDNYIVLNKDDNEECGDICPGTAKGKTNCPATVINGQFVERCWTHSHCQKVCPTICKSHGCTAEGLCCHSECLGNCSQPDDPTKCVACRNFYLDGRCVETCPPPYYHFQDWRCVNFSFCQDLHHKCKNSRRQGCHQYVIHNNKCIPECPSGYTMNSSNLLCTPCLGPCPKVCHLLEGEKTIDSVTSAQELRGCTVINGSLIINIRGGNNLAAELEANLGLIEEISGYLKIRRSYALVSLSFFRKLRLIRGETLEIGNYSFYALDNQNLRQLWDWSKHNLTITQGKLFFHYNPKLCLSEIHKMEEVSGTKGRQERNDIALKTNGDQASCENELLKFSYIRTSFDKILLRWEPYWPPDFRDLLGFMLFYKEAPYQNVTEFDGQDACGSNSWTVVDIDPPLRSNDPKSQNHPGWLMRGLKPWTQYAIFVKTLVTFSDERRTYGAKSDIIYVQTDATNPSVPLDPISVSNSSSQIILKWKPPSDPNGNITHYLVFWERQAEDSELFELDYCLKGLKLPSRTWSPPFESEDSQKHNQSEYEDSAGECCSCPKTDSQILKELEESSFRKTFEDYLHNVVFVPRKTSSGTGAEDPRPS
Chain of Insulin receptor (Homo sapiens) (P06213 763-1382 limits assumed): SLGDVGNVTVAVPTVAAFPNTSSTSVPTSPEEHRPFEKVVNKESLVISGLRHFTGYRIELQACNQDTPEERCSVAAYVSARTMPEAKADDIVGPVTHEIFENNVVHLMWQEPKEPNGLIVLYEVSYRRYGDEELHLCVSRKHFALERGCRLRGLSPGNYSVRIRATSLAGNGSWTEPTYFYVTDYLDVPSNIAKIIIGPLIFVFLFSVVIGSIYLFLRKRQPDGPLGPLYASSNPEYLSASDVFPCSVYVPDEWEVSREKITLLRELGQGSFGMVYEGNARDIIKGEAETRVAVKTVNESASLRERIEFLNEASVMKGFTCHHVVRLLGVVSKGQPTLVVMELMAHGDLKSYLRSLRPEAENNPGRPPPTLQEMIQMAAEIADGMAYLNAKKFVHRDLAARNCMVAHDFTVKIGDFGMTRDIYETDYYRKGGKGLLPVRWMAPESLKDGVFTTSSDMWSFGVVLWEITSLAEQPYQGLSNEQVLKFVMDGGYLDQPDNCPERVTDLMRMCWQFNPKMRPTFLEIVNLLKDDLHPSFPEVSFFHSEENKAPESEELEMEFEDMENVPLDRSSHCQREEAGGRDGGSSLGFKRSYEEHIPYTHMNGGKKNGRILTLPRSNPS

[7] = molecular target: Insulin receptor (Homo sapiens) (UniProt P06213); conditions: at 1 µM
[8] = molecular target: Insulin receptor-related protein (Homo sapiens) (UniProt P14616); conditions: at 0.1 µM
[9] = molecular target: Insulin receptor-related protein (Homo sapiens) (UniProt P14616); conditions: at 1 µM
[10] = molecular target: T1, Tyrosine-protein kinase ITK/TSK (Homo sapiens) (UniProt Q08881); conditions: at 0.1 µM
T1 sequence (whole entry): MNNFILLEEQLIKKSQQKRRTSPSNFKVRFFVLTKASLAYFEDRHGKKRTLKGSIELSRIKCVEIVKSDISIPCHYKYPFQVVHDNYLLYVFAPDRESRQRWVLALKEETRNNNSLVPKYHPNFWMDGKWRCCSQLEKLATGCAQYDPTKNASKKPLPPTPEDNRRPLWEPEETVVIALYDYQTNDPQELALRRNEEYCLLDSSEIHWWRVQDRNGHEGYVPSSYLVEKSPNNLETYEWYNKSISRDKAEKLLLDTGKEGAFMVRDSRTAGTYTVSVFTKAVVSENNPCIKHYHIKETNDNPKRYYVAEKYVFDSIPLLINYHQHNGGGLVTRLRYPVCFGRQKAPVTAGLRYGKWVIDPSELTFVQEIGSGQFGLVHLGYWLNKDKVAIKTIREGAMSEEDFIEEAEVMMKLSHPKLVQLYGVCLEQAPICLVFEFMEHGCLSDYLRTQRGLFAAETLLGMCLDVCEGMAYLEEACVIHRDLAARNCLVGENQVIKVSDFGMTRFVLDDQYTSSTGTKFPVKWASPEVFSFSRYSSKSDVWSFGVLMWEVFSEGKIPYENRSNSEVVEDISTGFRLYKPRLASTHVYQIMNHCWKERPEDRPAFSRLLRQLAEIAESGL

[11] = molecular target: T1, Tyrosine-protein kinase ITK/TSK (Homo sapiens); conditions: at 1 µM
[12] = molecular target: Tyrosine-protein kinase JAK1 (Homo sapiens) (UniProt P23458); conditions: at 0.1 µM
Chain of Tyrosine-protein kinase JAK1 (Homo sapiens) (P23458 whole entry): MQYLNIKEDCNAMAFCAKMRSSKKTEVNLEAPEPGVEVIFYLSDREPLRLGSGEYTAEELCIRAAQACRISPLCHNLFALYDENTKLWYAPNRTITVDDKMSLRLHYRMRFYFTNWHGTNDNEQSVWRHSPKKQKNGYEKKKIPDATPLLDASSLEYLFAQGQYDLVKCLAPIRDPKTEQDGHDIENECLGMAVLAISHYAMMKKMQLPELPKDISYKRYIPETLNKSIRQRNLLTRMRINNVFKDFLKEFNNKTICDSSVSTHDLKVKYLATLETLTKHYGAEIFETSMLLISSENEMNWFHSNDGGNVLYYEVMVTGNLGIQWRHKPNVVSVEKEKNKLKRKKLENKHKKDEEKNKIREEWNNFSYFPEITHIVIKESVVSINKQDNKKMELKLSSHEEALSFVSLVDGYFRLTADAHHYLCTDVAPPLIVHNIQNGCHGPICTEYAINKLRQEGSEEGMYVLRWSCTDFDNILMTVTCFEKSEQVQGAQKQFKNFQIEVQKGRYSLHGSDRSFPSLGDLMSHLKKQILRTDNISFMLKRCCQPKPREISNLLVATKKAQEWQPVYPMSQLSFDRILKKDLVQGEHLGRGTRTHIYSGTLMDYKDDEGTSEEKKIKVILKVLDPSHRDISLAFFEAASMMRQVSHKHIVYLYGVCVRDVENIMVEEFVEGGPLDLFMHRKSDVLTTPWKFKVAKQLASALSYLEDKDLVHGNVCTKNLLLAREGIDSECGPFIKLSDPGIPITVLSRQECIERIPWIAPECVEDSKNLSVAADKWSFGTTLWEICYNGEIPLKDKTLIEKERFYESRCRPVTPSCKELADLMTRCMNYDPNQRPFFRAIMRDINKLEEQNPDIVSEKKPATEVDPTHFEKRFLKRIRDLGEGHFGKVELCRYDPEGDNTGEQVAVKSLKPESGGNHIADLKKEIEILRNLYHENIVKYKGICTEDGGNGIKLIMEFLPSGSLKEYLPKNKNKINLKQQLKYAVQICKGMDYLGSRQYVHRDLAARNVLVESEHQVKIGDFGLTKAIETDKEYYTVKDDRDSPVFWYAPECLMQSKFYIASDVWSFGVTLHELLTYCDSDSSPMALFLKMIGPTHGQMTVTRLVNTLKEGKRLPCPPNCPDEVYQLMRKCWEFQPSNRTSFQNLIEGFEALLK

[13] = molecular target: Tyrosine-protein kinase JAK1 (Homo sapiens) (UniProt P23458); conditions: at 1 µM
[14] = molecular target: Tyrosine-protein kinase JAK2 (Homo sapiens) (UniProt O60674); conditions: at 0.1 µM
[15] = molecular target: Tyrosine-protein kinase JAK2 (Homo sapiens) (UniProt O60674); conditions: at 1 µM
[16] = molecular target: T2, Tyrosine-protein kinase JAK3 (Homo sapiens) (UniProt P52333); conditions: at 0.1 µM
T2 sequence (whole entry): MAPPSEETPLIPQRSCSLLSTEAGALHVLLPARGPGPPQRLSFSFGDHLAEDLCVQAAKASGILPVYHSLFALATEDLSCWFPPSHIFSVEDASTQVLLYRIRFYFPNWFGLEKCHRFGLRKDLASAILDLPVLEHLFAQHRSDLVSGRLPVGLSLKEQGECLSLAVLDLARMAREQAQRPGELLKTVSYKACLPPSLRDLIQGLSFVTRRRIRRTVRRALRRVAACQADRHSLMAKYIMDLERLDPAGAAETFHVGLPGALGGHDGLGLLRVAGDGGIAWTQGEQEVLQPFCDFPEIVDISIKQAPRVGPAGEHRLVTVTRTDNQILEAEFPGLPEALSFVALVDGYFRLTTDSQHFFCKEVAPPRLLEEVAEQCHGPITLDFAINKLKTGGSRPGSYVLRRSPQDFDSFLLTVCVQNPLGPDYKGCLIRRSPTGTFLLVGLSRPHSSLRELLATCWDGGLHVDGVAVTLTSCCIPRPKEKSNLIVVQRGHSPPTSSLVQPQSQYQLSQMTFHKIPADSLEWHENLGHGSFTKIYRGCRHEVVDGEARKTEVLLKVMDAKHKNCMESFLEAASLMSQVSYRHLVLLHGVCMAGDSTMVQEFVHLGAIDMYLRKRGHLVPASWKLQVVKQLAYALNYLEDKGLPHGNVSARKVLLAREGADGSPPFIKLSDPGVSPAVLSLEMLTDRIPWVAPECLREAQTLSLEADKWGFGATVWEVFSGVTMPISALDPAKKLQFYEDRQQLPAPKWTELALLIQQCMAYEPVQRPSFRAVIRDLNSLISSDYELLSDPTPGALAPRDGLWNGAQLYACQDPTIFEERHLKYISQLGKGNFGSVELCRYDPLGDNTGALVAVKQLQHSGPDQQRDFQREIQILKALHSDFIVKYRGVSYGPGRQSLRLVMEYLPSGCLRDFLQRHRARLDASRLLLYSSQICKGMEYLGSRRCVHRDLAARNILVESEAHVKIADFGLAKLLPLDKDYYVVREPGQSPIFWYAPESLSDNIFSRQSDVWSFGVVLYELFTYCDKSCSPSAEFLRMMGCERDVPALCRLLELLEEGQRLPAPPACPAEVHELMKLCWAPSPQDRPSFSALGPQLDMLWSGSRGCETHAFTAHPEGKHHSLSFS

[17] = molecular target: T2, Tyrosine-protein kinase JAK3 (Homo sapiens); conditions: at 1 µM
[18] = molecular target: Vascular endothelial growth factor receptor 2 (Homo sapiens) (UniProt P35968); conditions: at 0.1 µM
Chain of Vascular endothelial growth factor receptor 2 (Homo sapiens) (P35968 whole entry): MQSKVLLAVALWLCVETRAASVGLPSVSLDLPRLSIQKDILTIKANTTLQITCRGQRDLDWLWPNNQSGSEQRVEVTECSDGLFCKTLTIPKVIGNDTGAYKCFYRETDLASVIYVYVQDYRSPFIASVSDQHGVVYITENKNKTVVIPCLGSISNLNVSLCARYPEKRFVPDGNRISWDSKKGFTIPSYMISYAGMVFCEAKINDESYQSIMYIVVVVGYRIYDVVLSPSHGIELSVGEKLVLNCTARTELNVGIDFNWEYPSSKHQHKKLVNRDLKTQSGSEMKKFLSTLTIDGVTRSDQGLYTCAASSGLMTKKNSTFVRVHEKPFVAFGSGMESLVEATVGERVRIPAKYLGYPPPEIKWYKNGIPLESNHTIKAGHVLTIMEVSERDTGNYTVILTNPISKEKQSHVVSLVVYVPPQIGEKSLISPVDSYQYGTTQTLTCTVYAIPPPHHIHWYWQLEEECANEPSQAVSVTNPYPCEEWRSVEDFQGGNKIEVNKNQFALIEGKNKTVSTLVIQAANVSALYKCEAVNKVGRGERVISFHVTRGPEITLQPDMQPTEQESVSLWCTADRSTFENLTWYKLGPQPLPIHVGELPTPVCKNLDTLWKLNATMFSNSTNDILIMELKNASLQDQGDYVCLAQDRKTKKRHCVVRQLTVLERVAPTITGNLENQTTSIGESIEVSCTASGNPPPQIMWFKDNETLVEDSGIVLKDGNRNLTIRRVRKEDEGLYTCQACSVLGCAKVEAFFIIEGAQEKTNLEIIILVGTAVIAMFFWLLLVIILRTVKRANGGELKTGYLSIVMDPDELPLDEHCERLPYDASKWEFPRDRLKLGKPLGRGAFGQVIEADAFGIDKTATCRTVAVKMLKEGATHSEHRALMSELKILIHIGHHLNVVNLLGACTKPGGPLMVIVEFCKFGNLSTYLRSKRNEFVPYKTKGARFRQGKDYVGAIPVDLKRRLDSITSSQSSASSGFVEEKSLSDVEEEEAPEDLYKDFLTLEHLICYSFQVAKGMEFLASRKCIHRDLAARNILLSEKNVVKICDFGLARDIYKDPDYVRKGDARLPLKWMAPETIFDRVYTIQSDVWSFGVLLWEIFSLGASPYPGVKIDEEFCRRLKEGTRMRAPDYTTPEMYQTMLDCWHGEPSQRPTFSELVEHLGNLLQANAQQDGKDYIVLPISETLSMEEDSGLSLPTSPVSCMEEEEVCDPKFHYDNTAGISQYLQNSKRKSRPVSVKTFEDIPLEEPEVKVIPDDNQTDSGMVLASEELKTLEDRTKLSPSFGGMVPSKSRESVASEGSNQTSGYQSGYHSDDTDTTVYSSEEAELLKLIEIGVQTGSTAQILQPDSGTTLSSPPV

[19] = molecular target: Vascular endothelial growth factor receptor 2 (Homo sapiens) (UniProt P35968); conditions: at 1 µM
[20] = molecular target: Mast/stem cell growth factor receptor Kit (Homo sapiens) (UniProt P10721); conditions: at 0.1 µM;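 note: values are mean inhibition of KIT, from the GSK PKIS dataset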

Chain of Tyrosine-protein kinase Fyn (Homo sapiens) (P06241 2-537 limits assumed): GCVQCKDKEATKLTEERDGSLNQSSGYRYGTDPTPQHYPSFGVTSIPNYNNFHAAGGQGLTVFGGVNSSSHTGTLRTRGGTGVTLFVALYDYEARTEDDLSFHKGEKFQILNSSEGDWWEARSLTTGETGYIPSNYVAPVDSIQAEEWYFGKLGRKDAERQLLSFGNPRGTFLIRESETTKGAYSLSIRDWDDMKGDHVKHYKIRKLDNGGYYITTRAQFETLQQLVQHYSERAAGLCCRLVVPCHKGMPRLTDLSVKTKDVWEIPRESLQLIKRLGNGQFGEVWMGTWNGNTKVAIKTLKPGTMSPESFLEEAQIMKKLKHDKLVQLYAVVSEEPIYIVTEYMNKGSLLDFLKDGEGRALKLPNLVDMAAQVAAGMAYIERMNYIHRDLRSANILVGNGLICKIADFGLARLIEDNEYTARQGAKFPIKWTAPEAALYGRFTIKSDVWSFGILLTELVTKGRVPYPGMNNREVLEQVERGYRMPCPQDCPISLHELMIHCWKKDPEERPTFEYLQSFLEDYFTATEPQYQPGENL
Chain of Tyrosine-protein kinase HCK (Homo sapiens) (P08631 2-526 limits assumed): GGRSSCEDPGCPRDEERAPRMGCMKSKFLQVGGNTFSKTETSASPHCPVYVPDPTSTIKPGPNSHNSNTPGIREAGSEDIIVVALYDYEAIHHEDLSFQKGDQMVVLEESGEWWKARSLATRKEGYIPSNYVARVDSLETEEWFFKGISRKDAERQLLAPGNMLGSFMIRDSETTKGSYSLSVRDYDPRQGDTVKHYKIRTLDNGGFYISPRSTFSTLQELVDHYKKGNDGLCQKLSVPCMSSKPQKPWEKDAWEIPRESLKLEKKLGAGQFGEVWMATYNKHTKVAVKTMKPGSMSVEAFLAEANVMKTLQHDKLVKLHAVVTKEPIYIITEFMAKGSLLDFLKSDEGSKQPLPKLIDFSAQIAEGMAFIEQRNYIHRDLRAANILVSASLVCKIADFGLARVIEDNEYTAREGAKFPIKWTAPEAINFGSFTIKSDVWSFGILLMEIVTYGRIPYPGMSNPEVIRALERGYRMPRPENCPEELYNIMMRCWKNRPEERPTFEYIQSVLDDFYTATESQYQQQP

Molecule `COc1ccc(-c2nn3ncccc3c2-c2ccnc(Nc3cccc(C(F)(F)F)c3)n2)cc1` has an inhibition [1] of 7.59%, an inhibition [2] of 4.3% and an inhibition [3] of 8.02%. For the same molecule, the inhibition [4] was -1.5%, the inhibition [5] was 0.2% and the inhibition [6] was 0.4%. For the same molecule, the inhibition [7] was 2.59%, the inhibition [8] was 1.52% and the inhibition [9] was 1.54%. The inhibition [10] was 0.45%, the inhibition [11] was 1.39% and the inhibition [12] was 2.27%. It also gave an inhibition [13] of 3.13%, an inhibition [14] of 0.53% and an inhibition [15] of 0.47%. It also gave an inhibition [16] of -3.85%, an inhibition [17] of -0.01% and an inhibition [18] of 3.64%. It also gave an inhibition [19] of 11.1% and an inhibition [20] of 3.46%.
`Cc1ccc(O)cc1Nc1ccnc2ccc(S(C)(=O)=O)cc12` showed an inhibition [1] of 94.1%, an inhibition [2] of 87.2% and an inhibition [3] of 89.9%. For the same molecule, the inhibition [4] was 4.41%, the inhibition [5] was 3.85% and the inhibition [6] was 6.63%. For the same molecule, the inhibition [7] was 8.39%, the inhibition [8] was 3.29% and the inhibition [9] was 3.19%. The inhibition [10] was 1.1%, the inhibition [11] was 1.21% and the inhibition [12] was 3.67%. For the same molecule, the inhibition [13] was 11.8%, the inhibition [14] was 1.33% and the inhibition [15] was 2.12%. It also gave an inhibition [16] of -1.23%, an inhibition [17] of 0.26% and an inhibition [18] of 70.1%. The inhibition [19] was 71.1% and the inhibition [20] was 13.2%.
`N#Cc1cccc(Nc2nccc(-c3cnn4ncccc34)n2)c1` was tested, and the inhibition [1] was 39.2%, the inhibition [2] was 7.16% and the inhibition [3] was 35.9%. The inhibition [4] was 8.04%, the inhibition [5] was 38.2% and the inhibition [6] was 9.03%. The inhibition [7] was 40.9%, the inhibition [8] was 3.98% and the inhibition [9] was 10.8%. For the same molecule, the inhibition [10] was 2.91%, the inhibition [11] was 21.1% and the inhibition [12] was 2.54%. The inhibition [13] was 14.9%, the inhibition [14] was 2.15% and the inhibition [15] was 22.1%. The inhibition [16] was 5.73%, the inhibition [17] was 36.2% and the inhibition [18] was 12.1%. The inhibition [19] was 43.9% and the inhibition [20] was 78.3%.
With `COC(=O)Nc1nc2cc(Oc3ccc(NC(=O)Nc4cccc(Br)c4)cc3)ccc2[nH]1` the inhibition [1] was 9.52%, the inhibition [2] was 6.2% and the inhibition [3] was 6.79%. It also gave an inhibition [4] of 3.08%, an inhibition [5] of 2.4% and an inhibition [6] of 1.48%. For the same molecule, the inhibition [7] was 5.63%, the inhibition [8] was 1.82% and the inhibition [9] was -1.05%. It also gave an inhibition [10] of 1.01%, an inhibition [11] of 1.87% and an inhibition [12] of 5.36%. For the same molecule, the inhibition [13] was 11.8%, the inhibition [14] was 1.09% and the inhibition [15] was 3.06%. For the same molecule, the inhibition [16] was -0.45%, the inhibition [17] was 1.27% and the inhibition [20] was 84.5%.
Work on `NS(=O)(=O)c1ccc(-c2cc3ccncc3cc2OCc2ccccc2)cc1` yielded an inhibition [1] of 3.52%, an inhibition [2] of 4.9% and an inhibition [3] of 6.46%. It also gave an inhibition [4] of 1.47%, an inhibition [5] of 2.17% and an inhibition [6] of 4.34%. For the same molecule, the inhibition [7] was 5.38%, the inhibition [8] was 2.36% and the inhibition [9] was 2.61%. The inhibition [10] was 0.77%, the inhibition [11] was 0.35% and the inhibition [12] was 3.02%. For the same molecule, the inhibition [13] was 10%, the inhibition [14] was 1.43% and the inhibition [15] was 3.23%. The inhibition [16] was -0.75%, the inhibition [17] was -1.27% and the inhibition [18] was 4.82%. The inhibition [19] was 8.11% and the inhibition [20] was 4.01%.
`Cc1cc(-c2ccccn2)cc(C)c1/C=C/c1cncc(-c2nn[nH]n2)c1` was tested, and the inhibition [1] was 9.92%, the inhibition [2] was 7.16% and the inhibition [3] was 17.3%. The inhibition [4] was 16.5%, the inhibition [5] was 10.9% and the inhibition [6] was 5.7%. The inhibition [7] was 5.57%, the inhibition [8] was 0.66% and the inhibition [9] was 2.24%. The inhibition [10] was 0.82%, the inhibition [11] was 0.66% and the inhibition [12] was 4.47%. It also gave an inhibition [13] of 3.3%, an inhibition [14] of 2.08% and an inhibition [15] of 2.43%. For the same molecule, the inhibition [16] was 0.16%, the inhibition [17] was 0.72% and the inhibition [18] was 3.45%. For the same molecule, the inhibition [19] was 14.2% and the inhibition [20] was 4.89%.
Molecule `COc1ccc2ncnc(Nc3ccc(OCc4ccccc4)cc3)c2c1` has an inhibition [1] of 10.2%, an inhibition [2] of 2.78% and an inhibition [3] of 8.33%. The inhibition [4] was 0.69%, the inhibition [5] was 0.08% and the inhibition [6] was 0.98%. The inhibition [7] was 3.05%, the inhibition [8] was 1.39% and the inhibition [9] was 2.07%. It also gave an inhibition [10] of 0.5%, an inhibition [11] of 1.7% and an inhibition [12] of 1.35%. The inhibition [13] was 3.3%, the inhibition [14] was 1.02% and the inhibition [15] was 0.06%. It also gave an inhibition [16] of 0.27%, an inhibition [17] of 0.67% and an inhibition [18] of 1.51%. The inhibition [19] was 3% and the inhibition [20] was 3.24%.
